Laboratory results taken from PubChem BioAssay (EPA / NIEHS).
Records with an inconclusive call do not appear. Activity calls are given as the source filed them. How the source made its calls, unless noted: active means hit-call score of the fitted dose curve at least 0.9, where 1 is the maximum; inactive means score below 0.9.

Assays:
[1] = CCTE_Mundy_HCI_Cortical_Synap_Neur_Matur_NeuriteSpotCountPerNeuron: CCTE's Synaptogenesis and Neurite Maturation Assay in rat cortical cells for Neurite Spot Count per Neuron Count, Mundy Lab (AID 2284215)
Outline: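 Developing rat cortical neurons, with glia suppressed by AraC, are exposed to chemicals from DIV 7 to DIV 12. Automated fluorescence imaging of MAP2-labelled neurites and synaptophysin puncta yields a count per neuron, normalised against DMSO wells.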

[2] = CCTE_Mundy_HCI_Cortical_Synap_Neur_Matur_SynapseCount: CCTE's Synaptogenesis and Neurite Maturation Assay in rat cortical cells for Synapse Count, Mundy Lab (AID 2284218)
Outline: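 Cells were plated, allowed 2 hr to attach, treated with AraC at DIV 5, then exposed to chemicals from DIV 7 until DIV 12. After fixation and MAP2/synaptophysin immunolabelling, synapses per neuron were quantified by automated imaging against DMSO.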

[3] = CCTE_Mundy_HCI_hN2_NOG_NeuriteCount: CCTE's Neurite Outgrowth Assay in human hN2 cells for Neurite Count, Mundy Lab (AID 2284219; active means hit-call score of the fitted dose curve at least 0.9, where 1 is the maximum)
Outline: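 In this morphology assay, hNP1-derived neurons received test chemical 2 h post-plating and were fixed two days later in warm paraformaldehyde/sucrose containing Hoechst 33342. Neurites, labelled by rabbit anti-βIII-tubulin (1:800) and Alexa Fluor-488 (1:500), were counted automatically.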

[4] = CCTE_Mundy_HCI_hN2_NOG_NeuriteLength: CCTE's Neurite Outgrowth Assay in human hN2 cells for Neurite Length, Mundy Lab (AID 2284220; active means hit-call score of the fitted dose curve at least 0.9, where 1 is the maximum)
Outline: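 Plate hNP1-derived neurons, then add chemical 2 h later as a 1/10 dilution. Stain with anti-βIII-tubulin then Alexa Fluor-488 secondary, and image automatically to measure neurite length.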

[5] = CCTE_Mundy_HCI_hN2_NOG_NeuronCount: CCTE's Neurite Outgrowth Assay in human hN2 cells for Neuron Count, Mundy Lab (AID 2284221; active means hit-call score of the fitted dose curve at least 0.9, where 1 is the maximum)
Outline: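 Read-out is the number of betaIII-tubulin-positive neurons imaged by automated high-content analysis, with DMSO as negative control.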

[6] = CCTE_Mundy_HCI_Cortical_Synap_Neur_Matur_NeuriteCount: CCTE's Synaptogenesis and Neurite Maturation Assay in rat cortical cells for Neurite Count, Mundy Lab (AID 2284222)
Outline: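 Primary rat cortical cells were plated, treated with AraC at DIV 5, then exposed to chemicals from DIV 7 through DIV 12. After fixation and immunostaining for MAP2 and synaptophysin, imaging quantified neurites, with DMSO as the negative control.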

[7] = CCTE_Mundy_HCI_Cortical_Synap_Neur_Matur_CellBodySpotCount: CCTE's Synaptogenesis and Neurite Maturation Assay in rat cortical cells for Cell Body Spot Count, Mundy Lab (AID 2284223)
Outline: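 Chemicals were applied to AraC-treated rat primary cortical cells at DIV 7 and measured at DIV 12. Fixed cells were labelled for MAP2, synaptophysin and nuclei, and high-content imaging gave cell body synaptophysin spot counts per neuron relative to DMSO.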

[8] = CCTE_Mundy_HCI_hNP1_Pro_ResponderAvgInten: CCTE's Proliferation Assay in human neuroprogenitor cells, Mundy Lab (AID 2284224; active means hit-call score of the fitted dose curve at least 0.9, where 1 is the maximum)
Outline: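 Proliferation was scored as BrdU labelling intensity in human neural progenitors derived from WA09 embryonic cells, measured 26.25 hours after chemical dosing. Activity was fitted relative to DMSO.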

[9] = CCTE_Mundy_HCI_Cortical_NOG_NeuronCount: CCTE's Neurite Outgrowth Assay in rat cortical cells for Neuron Count, Mundy Lab (AID 2284236; active means hit-call score of the fitted dose curve at least 0.9, where 1 is the maximum;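 further: neurons counted by imaging betaIII-tubulin and Hoechst stained cortical cells; cells exposed to compound for about 48 hours before fixation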)
Outline: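 Read-out: neuron number by high-content imaging of betaIII-tubulin (Alexa Fluor-488) and Hoechst-labelled rat primary cortical cells.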

[10] = CCTE_Mundy_HCI_Cortical_NOG_BPCount: CCTE's Neurite Outgrowth Assay in rat cortical cells for Branch Point Count, Mundy Lab (AID 2284237);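 further: branch points counted about two days after chemical exposure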
Outline: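 Measured 50.33 h after dosing, this morphology endpoint uses rat primary cortical cultures labelled for betaIII-tubulin. Branch points are quantified by high-content imaging, with DMSO as negative control and baseline.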

[11] = CCTE_Mundy_HCI_hNP1_Casp3_7: CCTE's Caspase-Glo 3/7 Assay in human neuroprogenitor cells for Apoptosis, Mundy Lab (AID 2284240)
Outline: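 Apoptosis is scored by activated caspase-3/7 luminescence in WA09-derived neural progenitor cells, measured 26.5 h after chemical dosing. Values represent gain of signal relative to DMSO vehicle.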

[12] = CCTE_Mundy_HCI_hNP1_CellTiter: CCTE's Cell Titer-Glo 2 Assay in human neuroprogenitor cells for Viability, Mundy Lab (AID 2284241; active means hit-call score of the fitted dose curve at least 0.9, where 1 is the maximum;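 further: a hit is a drop in ATP luminescence versus DMSO meaning reduced viability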)
Outline: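 Human neural progenitor cells (hNP1, WA09-derived) were plated on poly-L-ornithine/laminin and grown 40 to 44 hours at 37 °C, 5% CO2 before chemical addition. Twenty-four hours later, ATP was measured by CellTiter-Glo luminescence; loss of signal versus DMSO indicates reduced viability.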

[13] = CCTE_Mundy_HCI_Cortical_Synap_Neur_Matur_NeuronCount: CCTE's Synaptogenesis and Neurite Maturation Assay in rat cortical cells for Neuron Count, Mundy Lab (AID 2284242; active means hit-call score of the fitted dose curve at least 0.9, where 1 is the maximum;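 further: neuron number from Hoechst nuclei and MAP2 staining by high-content imaging; hits reduce neuron count versus DMSO baseline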)
Outline: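 Cortical cells from rat are plated, treated with AraC at DIV 5, and exposed to test chemicals with a media change at DIV 7. At DIV 12 they are fixed and immunostained (MAP2, synaptophysin), and imaged neuron counts are compared against DMSO controls.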

[14] = IUF_NPC2c_oligodendrocyte_migration_120hr: Leibniz Research Institute for Environmental Medicine (IUF) 120-hour Neural Progenitor Cell Migration Assay for Oligodendrocyte Migration (NPC2c) (AID 2284297);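 further: O4-positive oligodendrocyte migration distance divided by radial glia migration distance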
Outline: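 Using fetal brain neural progenitor spheres differentiating in N2 medium at 37C, compounds were present for 120 h. Oligodendrocyte migration distance, normalized to radial glia migration, was measured from imaged O4 staining.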

[15] = IUF_NPC2a_radial_glia_migration_120hr: Leibniz Research Institute for Environmental Medicine (IUF) 120-hour Neural Progenitor Cell Migration Assay for Radial Glia Migration (NPC2a) (AID 2284298)
Outline: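 Exposure of 0.3 mm primary hNPC spheres runs day 0 to 120 h with a half-volume medium change at day 3. Fixed cells get Hoechst staining; high-content analysis of nuclear positions yields radial glia migration distance per well, compared against DMSO controls.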

[16] = IUF_NPC2a_radial_glia_migration_72hr: Leibniz Research Institute for Environmental Medicine (IUF) 72-hour Neural Progenitor Cell Migration Assay for Radial Glia Migration (NPC2a) (AID 2284299)
Outline: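 Single 0.3 mm neurospheres were plated per well in N2 differentiation medium and exposed from the start of differentiation. After 72 hours, brightfield images were taken and radial glia migration from the sphere core edge was measured manually in four directions, averaged per well.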

[17] = IUF_NPC2b_neuronal_migration_120hr: Leibniz Research Institute for Environmental Medicine (IUF) 120-hour Neural Progenitor Cell Migration Assay for Neuron Migration (NPC2b) (AID 2284300)
Outline: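 Fetal human NPC spheres migrate on PDL/laminin during 120 h compound treatment; neuronal migration distance, glia-normalized, scored versus DMSO control.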

[18] = IUF_NPC3_neuronal_differentiation_120hr: Leibniz Research Institute for Environmental Medicine (IUF) 120-hour Neuronal Differentiation Assay (NPC3) (AID 2284301)
Outline: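 Value is percent TUBB3-positive neurons among Hoechst-stained nuclei in the migration area, scored by trained CNN after 120 h differentiation. Primary hNPC spheres on poly-D-lysine/laminin, N2 medium, continuous dosing from day 0, half-refeed day 3; DMSO reference.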

[19] = IUF_NPC4_neurite_length_120hr: Leibniz Research Institute for Environmental Medicine (IUF) 120-hour Neuronal Morphology Assay for Neurite Length (NPC4) (AID 2284302)
Outline: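 Neurite length, the mean in um across TUBB3-stained neurons, is derived by skeletonization of high-content images after 120 h differentiation. Compound exposure, 7 concentrations plus solvent control, ran from plating of hNPC spheres on poly-D-lysine/laminin, with medium half-replaced on day 3.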

[20] = IUF_NPC5_oligodendrocyte_differentiation_120hr: Leibniz Research Institute for Environmental Medicine (IUF) 120-hour Oligodendrocyte Differentiation Assay (NPC5) (AID 2284304; active means hit-call score of the fitted dose curve at least 0.9, where 1 is the maximum;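 further: primary human fetal neural progenitor spheres plated to migrate and differentiate; share of O4-positive cells among Hoechst nuclei found by CNN image analysis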)
Outline: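 After plating on poly-D-lysine/laminin, fetal-derived hNPC spheres differentiated for 120 h at 37C in compound-containing N2 medium, refreshed by half on day 3. O4 immunostaining over Hoechst nuclei in the migration zone gave oligodendrocyte percentage relative to DMSO.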

[21] = IUF_NPC4_neurite_area_120hr: Leibniz Research Institute for Environmental Medicine (IUF) 120-hour Neuronal Morphology Assay for Neurite Area (NPC4) (AID 2284305; active means hit-call score of the fitted dose curve at least 0.9, where 1 is the maximum)
Outline: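 Neurite area (pixels, nuclei excluded) of TUBB3-positive neurons from hNPC spheres differentiating 5 days under continuous exposure at 37 C, 5% CO2. High-content imaging; loss of signal versus DMSO control across 7 concentrations.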

[22] = IUF_NPC2-5_cytotoxicity_72hr: Cytotoxicity Assessment at 72 hours in the Leibniz Research Institute for Environmental Medicine (IUF) Neural Progenitor Cell Migration and Differentiation Assay for Cytotoxicity (NPC2-5) (AID 2284306; active means hit-call score of the fitted dose curve at least 0.9, where 1 is the maximum;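 further: LDH release into supernatant measured by resorufin fluorescence marking membrane damage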)
Outline: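 Membrane-integrity cytotoxicity at 72 h, read as LDH-driven resorufin fluorescence in supernatant. hNPC spheres from fetal cortex differentiate on coated plates in N2 medium, 37C, 5% CO2; seven serial compound concentrations plus solvent control (DMSO ≤0.1%).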

[23] = IUF_NPC2-5_cytotoxicity_120hr: Cytotoxicity Assessment at 120 hours in the Leibniz Research Institute for Environmental Medicine (IUF) Neural Progenitor Cell Migration and Differentiation Assay (NPC2-5) (AID 2284307; active means hit-call score of the fitted dose curve at least 0.9, where 1 is the maximum)
Outline: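 Membrane-integrity loss is quantified by LDH in supernatant after five days of exposure of migrating, differentiating human fetal NPC spheres; seven serially diluted concentrations are tested with DMSO kept at or below 0.1%.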

[24] = IUF_NPC2-5_cell_number_120hr: Cell Number Assessment at 120 hours in the Leibniz Research Institute for Environmental Medicine (IUF) Neural Progenitor Cell Migration and Differentiation Assay (NPC2-5) (AID 2284308);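 further: count of Hoechst-stained nuclei in migration zone around plated human neural progenitor spheres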
Outline: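 Seven-point serial dilutions plus solvent control were applied to plated 0.3 mm hNPC spheres at differentiation start, with medium half-replaced at day 3. Nuclei positive for Hoechst in the migration zone were enumerated at 120 h.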

[25] = IUF_NPC2-5_viability_120hr: Viability Assessment at 120 hours in the Leibniz Research Institute for Environmental Medicine (IUF) Neural Progenitor Cell Migration and Differentiation Assay (NPC2-5) (AID 2284312)
Outline: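 Alamar blue resorufin fluorescence read after 5 days of differentiation, with compound present from day 0 and replenished at day 3. Primary hNPC spheres on laminin-coated plates, 37C; seven concentrations plus solvent control, fitted against DMSO.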

Measured: AC50

O=[As]O
active: [1] 5 µM | [2] 5 µM | [3] 6.15 µM | [4] 5.09 µM | [5] 4.47 µM | [6] 4.43 µM | [7] 5 µM | [8] 2.79 µM | [9] 3.59 µM | [10] 2.61 µM | [11] 3.8 µM | [12] 6.1 µM | [13] 2.74 µM | [15] 0.805 µM | [19] 0.752 µM
inactive: [14] | [16] | [17] | [18] | [20] | [21] | [22] | [23] | [24] | [25]
